Experimental data as given in PubChem BioAssay (NCATS).
Values without a mark were called inactive. Inconclusive results are not listed. Where a call stands in place of a potency, no number is given. Calls of active or inactive are those of the source. The call rests on the fitted dose curve; in most records, active means well fitted curve in the direction sought with a large enough effect; inconclusive means small, poorly fitted or top-dose-only effect, or another doubt; inactive means no such curve, though single readings can be large; an effect the other way counts as inactive or inconclusive.

Key:
[1] = biological target: Glutathione peroxidase 1 (Homo sapiens) (UniProt P07203); experiment: Primary qHTS Assay for Inhibitors of Recombinant Selenoprotein Glutathione Peroxidase 1 (GPX1) (AID 1845191); further: nearly all actives have a fitted effect of over 65% in size
How it was run: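 10 nM GPX1 + cpd, 30 min RT; start w/ 1 mM GSH, 0.5 mM cumene hydroperoxide, 0.5 mM NADPH, 100 nM GR, 0.01% BSA; buffer 50 mM Tris-HCl pH 7.5, 2 mM EDTA, 150 mM NaCl; Fl 340/450, 0 & 15 min.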

[2] = biological target: Phospholipid hydroperoxide glutathione peroxidase GPX4 (Homo sapiens) (UniProt P36969); experiment: Primary qHTS Assay for Inhibitors of Recombinant Selenoprotein Glutathione Peroxidase 4 (GPX4) (AID 1845192); further: nearly all actives have a fitted effect of over 65% in size; on activity change, negative = inhibition: series mostly up to about 50 µM
How it was run: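 NADPH consumption, followed by fluorescence at 340/450 nm between 0 and 15 min, reports GPX4 activity via coupled glutathione reductase (100 nM). Enzyme 200 nM was pre-exposed to compound 30 min; 0.5 mM cumene hydroperoxide and 1 mM GSH served as substrates.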

[3] = Quantitative High-Throughput drug screen in 47 multiple myeloma cell lines against the NCATS MIPE library collection: FR4_PLB cell viability assay (AID 1918924; further: nearly all actives have a fitted effect of over 35% in size; further: potency means the concentration at half of the fitted maximal effect)
How it was run: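 Primary qHTS used for cherry-picking: cells at 500/well, library compounds for 48 h (37C, 5% CO2), luminescent ATP assay.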

[4] = Quantitative High-Throughput drug screen in 47 multiple myeloma cell lines against the NCATS MIPE library collection: Delta47_JCRB cell viability assay (AID 1918925; further: nearly all actives have a fitted effect of over 45% in size; further: potency means the concentration at half of the fitted maximal effect)
How it was run: (§1)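 qHTS of the MIPE 4.0 collection: 500 myeloma cells/well, 48 h drug exposure at 37C in 5% CO2, then CellTiter-Glo for 5 min at room temperature before luminescence reading.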

[5] = Quantitative High-Throughput drug screen in 47 multiple myeloma cell lines against the NCATS MIPE library collection: EJM_DSMZ cell viability assay (AID 1918926; further: nearly all actives have a fitted effect of over 30% in size; further: potency means the concentration at half of the fitted maximal effect)
How it was run: as §1

[6] = biological target: Luciferin 4-monooxygenase (Photinus pyralis) (UniProt P08659); experiment: Primary firefly luciferase (FLuc) qHTS assay for identification of artifact compounds. (AID 1845220); further: nearly all actives have a fitted effect of over 60% in size; on activity change, negative = inhibition: series mostly up to about 54 µM
How it was run: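 Cell-free, 1536-well qHTS. Buffer pH 7.6 with 0.01% Tween-20 and 0.05% BSA; 10 uM D-luciferin, 10 uM ATP; 10 nM P. pyralis luciferase; luminescence after 5 min.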

[7] = Primary fluorescence-based thiol-reactive (MSTI) qHTS assay for identification of artifact compounds. (AID 1845221); further: nearly all actives have a fitted effect of over 65% in size; further: potency means the concentration at half of the fitted maximal effect
How it was run: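 qHTS titration of compound; 4 uM MSTI, PBS pH 7.4, 2% DMSO; 1 h RT, dark; fluorescence 525/598 nm; normalized to Acetyl-MSTI and MSTI; 4-parameter Hill fit.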

[8] = tested on: Nanoluciferase (engineered Oplophorus gracilirostris luciferase); experiment: Primary Nanoluciferase (NLuc) qHTS assay for identification of artifact compounds. (AID 1845222); further: series mostly up to about 54 µM
How it was run: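 Compounds are pinned into diluted (1:55) conditioned medium of NLuc-expressing S16 cells and held 15 min at room temperature protected from light. Nano-Glo substrate follows, and luminescence is read 5 min later.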

[9] = Primary redox qHTS assay for identification of artifact compounds. (AID 1845223); further: potency means the concentration at half of the fitted maximal effect
How it was run: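 Amplex Red (25 uM) and HRP (250 mU/mL) in HBSS, with compounds for 15 min, then 250 uM DTT for 30 min, room temperature, dark. Fluorescence 525/598 nm read; normalized to DMSO and 10 uM DA3003; Hill fit.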

[10] = Quantitative High-Throughput drug screen in 47 multiple myeloma cell lines against the NCATS MIPE library collection: ARP1_JJKsccF8 cell viability assay (AID 1918928; further: nearly all actives have a fitted effect of over 40% in size; further: potency means the concentration at half of the fitted maximal effect)
How it was run: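 Here, 48 h treatment with MIPE 4.0 agents at 37 °C preceded an ATP luminescence read. Plating density was 500 cells per well.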

[11] = Quantitative High-Throughput drug screen in 47 multiple myeloma cell lines against the NCATS MIPE library collection: AMO1_DSMZ cell viability assay (AID 1918927; further: nearly all actives have a fitted effect of over 30% in size; further: potency means the concentration at half of the fitted maximal effect)
How it was run: as §1

Glutathione peroxidase 1 (Homo sapiens), sequence (P07203 whole entry, looked up): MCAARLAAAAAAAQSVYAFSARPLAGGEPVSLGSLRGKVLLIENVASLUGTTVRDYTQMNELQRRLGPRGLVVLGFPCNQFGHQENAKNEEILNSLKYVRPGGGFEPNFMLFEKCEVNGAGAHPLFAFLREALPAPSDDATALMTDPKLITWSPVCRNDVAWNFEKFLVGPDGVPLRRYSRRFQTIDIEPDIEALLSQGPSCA
Phospholipid hydroperoxide glutathione peroxidase GPX4 (Homo sapiens), sequence (P36969 whole entry, looked up): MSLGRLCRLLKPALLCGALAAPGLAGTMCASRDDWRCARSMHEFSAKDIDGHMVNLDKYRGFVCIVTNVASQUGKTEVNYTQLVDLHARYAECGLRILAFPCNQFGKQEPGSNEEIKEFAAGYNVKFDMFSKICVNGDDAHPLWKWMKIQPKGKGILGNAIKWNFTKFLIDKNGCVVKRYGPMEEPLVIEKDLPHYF

Structure (SMILES) | Potency [1] | Potency [2] | Potency [3] | Potency [4] | Potency [5] | Potency [6] | Potency [7] | outcome [8] | Potency [9] | Potency [10] | Potency [11] | outcome [1] | activity change, negative = inhibition [2]
CC(C)(C)c1nc2c3cc[nH]c(=O)c3c3cc(F)ccc3c2[nH]1 | inactive | inactive | 0.833 µM (active) | 3.32 µM (active) | 2.96 µM (active) |  |  |  |  |  |  |  | 
O=C(O)c1ccc(Nc2ncc3c(n2)-c2ccc(Cl)cc2C(c2c(F)cccc2F)=NC3)cc1 | inactive | inactive | inactive | 0.935 µM (active) |  | inactive | inactive | inactive | inactive | 0.0105 µM (active) |  |  | 
CN(C)CC(=O)N1CCC(c2ccc(NC(=O)c3ncc(C#N)[nH]3)c(C3=CCCCC3)c2)CC1 | inactive | inactive |  | 18.7 µM (active) | 18.7 µM (active) | inactive | inactive | inactive | inactive | inactive | 7.43 µM (active) |  | 
C[C@@H]1CC[C@@]2(OC1)OC1CC3C4CC=C5CC(O)CCC5(C)C4CCC3(C)C1[C@@H]2C (stereo partly drawn) | inactive | inactive | inactive | inactive | inactive |  |  |  |  | inactive | inactive |  | 
CCc1nc(-c2cccc(C)c2)c(-c2ccnc(NC(=O)c3ccccc3)c2)s1 | inactive | inactive | 18.7 µM (active) |  | 16.6 µM (active) | inactive | inactive | inactive | inactive |  | 18.7 µM (active) |  | 
O=C(c1ccc(F)cc1)N1CCC[C@H](c2nc(-c3ccc(F)cc3)no2)C1 | inactive | inactive | inactive | inactive | inactive |  |  |  |  |  | inactive |  | 
COC[C@H](NC(=O)c1cnc(C)s1)C(=O)N[C@@H](COC)C(=O)N[C@@H](Cc1ccccc1)C(=O)[C@@]1(C)CO1 | inactive | inactive | 0.0469 µM (active) | 0.0372 µM (active) | 0.166 µM (active) |  |  |  |  | 0.0743 µM (active) | 0.0264 µM (active) |  | 
O=C(Nc1ccc(Oc2ccnc3[nH]ccc23)c(F)c1)c1cccn(-c2ccc(F)cc2)c1=O | inactive | inactive |  |  |  | inactive | inactive | inactive | inactive | inactive | inactive |  | 
Cn1cc(C[C@@H](N)C(=O)O)c2ccccc21 |  |  | inactive | inactive | inactive |  |  |  |  | inactive | inactive | inactive [at 9.52 µM] | 0.696% [at 9.73 µM]
CCOc1cc2c(c(F)c1OCC)C(=N)N(CC(=O)c1cc(N3CCOCC3)c(OC)c(C(C)(C)C)c1)C2 | inactive | inactive | 23.5 µM (active) | 14.8 µM (active) |  | inactive |  | inactive | inactive | 18.7 µM (active) |  |  | 
C[C@H]1[C@@H](OC(=O)CCC(=O)O)O[C@@H]2O[C@@]3(C)CC[C@@H]4[C@H](C)CC[C@@H]1[C@@]24OO3 | inactive | inactive | 11.8 µM (active) |  |  | inactive | inactive | inactive | inactive | 2.35 µM (active) | 0.833 µM (active) |  | 
FC(F)(F)c1ccc(Nc2nc3ccc(Oc4ccnc(-c5ncc(C(F)(F)F)[nH]5)c4)cc3[nH]2)cc1 | inactive | inactive | 18.7 µM (active) | 23.5 µM (active) |  | inactive | inactive | inactive | inactive | 20.9 µM (active) | 16.6 µM (active) |  | 
COc1cc(CCc2cc(NC(=O)c3ccc(N4C[C@@H](C)N[C@@H](C)C4)cc3)n[nH]2)cc(OC)c1 | inactive | inactive | 18.7 µM (active) | 14.8 µM (active) | 18.7 µM (active) | inactive | inactive |  | inactive |  | 18.7 µM (active) |  | 
CC(O)(C#Cc1ccc2c(c1)N(c1nc(N)ncc1Cl)CC2)c1nccs1 (stereo not drawn) | inactive | inactive |  |  | 11.8 µM (active) | inactive | inactive | inactive |  |  |  |  | 
N#Cc1cc(NC(=O)Nc2nnc(-c3ccncc3)s2)ccc1-c1cn[nH]c1 | inactive | inactive | inactive | inactive | inactive |  |  |  |  |  | inactive |  | 
CC1=C(C(=O)Nc2cc3cn[nH]c3cc2F)C(c2ccc(Cl)cc2F)N=C(c2ccnc(Cl)c2)N1 (stereo not drawn) | inactive | inactive |  | 11.8 µM (active) |  | inactive | inactive |  | inactive |  | 14.8 µM (active) |  | 
CCCCOc1ccc(C(=O)Nc2ccc(F)cc2F)cc1 | inactive | inactive |  | inactive |  | inactive | inactive | inactive | inactive | inactive |  |  | 
Cc1coc2c1C(=O)C(=O)c1c-2ccc2c(C)cccc12 | inactive | inactive | 20.9 µM (active) |  | 16.6 µM (active) | inactive | 3.36 µM (active) | inactive | 1.06 µM (active) |  | inactive |  | 
Oc1ccc(-c2ccc(-c3cc(Nc4cccc(CNC5CC5)c4)n[nH]3)cc2)c(O)c1 | inactive | inactive | 0.935 µM (active) | 0.469 µM (active) | 0.935 µM (active) |  |  |  |  | 4.18 µM (active) | 1.32 µM (active) |  | 
COc1cc([C@@H]2c3cc4c(cc3[C@H](O)[C@H]3COC(=O)[C@@H]23)OCO4)cc(OC)c1OC | inactive | inactive | 0.0296 µM (active) | 0.166 µM (active) | 0.59 µM (active) |  |  |  |  |  | 0.0264 µM (active) |  | 
